# Screening data deposited in PubChem BioAssay by National Center for Advancing Translational Sciences (NCATS).
# ELG1 DNA repair: ELG1-dependent DNA repair inhibition; Potency, µM (top dose mostly 46.1 µM), hits mostly inhibitors; hit rate 2.3% among 330,000; HEK293T ELG1-luciferase reporter, luminescence, 16 h; DNA damage induced by 5-fluorouridine; AID 504467; also: nearly all actives have a fitted effect of over 55% in size
#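 DMSO vehicle served as the neutral condition. Each well held 2,000 cells given 5-fluorouridine plus compound; after 16 hr at 37 °C/5% CO2, ONE-Glo was added and luciferase measured 30 min later.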
# IL1B secr inh: inflammasome signaling inhibition, IL-1 beta readout. activity change, % at 57.5 µM. AID 743279. THP-1 LPS/ATP IL-1B secretion, AlphaLISA, 16 h; hits give low values. hit rate 4.7% among 360,000; in the data active = activity change below about -50%; inconclusive = mostly about -30% to -49%
#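 THP-1 cells pretreated 1 hr with compounds (up to 57.5 uM final), then stimulated with LPS (250 ng/mL final) plus ATP (1.25 mM final); secreted IL-1B measured by AlphaLISA after 16 hr, decreased signal indicating inhibition.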
# TDP1 cell CPT: DT40-hTDP1 cell growth loss with CPT; chicken DT40 Tdp1-/-;hTDP1 cells + 20 nM CPT, ATP luminescence, 48 h; Potency, µM (top dose mostly 46.2 µM), actives largely listed as inhibitors; hit rate 12% among 420,000; AID 686979; also: nearly all actives have a fitted effect of over 55% in size
#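 Chicken DT40 Tdp1-/- cells stably complemented with human TDP1 were seeded at 400 cells/well in medium containing 20 nM camptothecin, exposed to pin-transferred compounds, and grown at 37 °C for at least 48 hr. Viability was read as ATP luminescence.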
# TDP1 cell noCPT: qHTS for Inhibitors of human tyrosyl-DNA phosphodiesterase 1 (TDP1): qHTS in cells in absence of CPT. DT40 Tdp1-/- hTDP1 cells, no CPT, ATP luminescence, 48 h. Potency, µM (top dose mostly 46.2 µM), most hits filed as inhibitors. hit rate 15% among 420,000. AID 686978, 2013; also: nearly all actives have a fitted effect of over 55% in size
#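 DT40 Tdp1-/-;hTDP1 cells, no CPT (DMSO vehicle only), 400 cells/well; compounds pin-transferred; ≥48 hr, 37 °C; CellTiter-Glo 30 min RT dark, luminescence read.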
# RORg inh: ROR gamma (mouse) transcription inhibition | Potency, µM (series often up to 53.6 µM), usual class: inhibitors | hit rate 5.4% among 310,000 | Drosophila S2 Gal4-RORgamma UAS-luciferase reporter, 20 h; also: nearly all actives have a fitted effect of over 60% in size
# Target sequence (P51450 whole entry, looked up, the tested form may be a part): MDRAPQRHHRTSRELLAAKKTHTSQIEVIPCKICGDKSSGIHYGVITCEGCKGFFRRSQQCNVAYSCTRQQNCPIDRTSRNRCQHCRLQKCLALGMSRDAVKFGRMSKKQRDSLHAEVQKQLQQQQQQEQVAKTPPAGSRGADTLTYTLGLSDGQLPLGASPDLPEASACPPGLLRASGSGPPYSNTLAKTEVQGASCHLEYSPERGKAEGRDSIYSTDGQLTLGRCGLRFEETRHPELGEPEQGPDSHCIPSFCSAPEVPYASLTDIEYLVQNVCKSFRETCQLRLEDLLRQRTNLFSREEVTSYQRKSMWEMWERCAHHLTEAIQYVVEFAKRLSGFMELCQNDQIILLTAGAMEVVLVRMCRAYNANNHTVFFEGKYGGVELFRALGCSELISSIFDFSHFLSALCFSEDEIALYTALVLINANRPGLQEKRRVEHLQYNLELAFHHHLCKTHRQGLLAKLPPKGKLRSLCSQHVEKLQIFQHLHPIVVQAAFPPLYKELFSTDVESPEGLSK
#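 Stably transfected Drosophila Schneider cells are the test system, with ROR gamma fused to Gal4 and luciferase under UAS control; luminescence is read after 20 hr of 700 uM copper sulfate induction at ambient temperature.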
# VP16 counter: counter-screen for ROR gamma inhibitors: Gal4-VP16 reporter. Drosophila S2 Gal4-VP16 UAS-luciferase, luminescence, 20 h. hit rate 3.5% among 310,000. Potency, µM (highest dose often 53.6 µM), usual class: inhibitors;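 also: Gal4-VP16 expression switched on by copper sulfate through the metallothionein promoter; nearly all actives have a fitted effect of over 50% in size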
# A number is an active result; - = inactive; ? = inconclusive; . = no result shown; [ ] = another dose, or the depositor's remark. An excerpt weighted towards active compounds, which were near 21% of everything screened. Unless noted, calls follow the shape of the dose curve; as a rule, active = well fitted curve in the direction sought with a large enough effect; inconclusive = small, poorly fitted or top-dose-only effect, or another doubt; inactive = no such curve, though single readings can be large; an effect the other way counts as inactive or inconclusive.
SMILES,ELG1 DNA repair,IL1B secr inh,TDP1 cell CPT,TDP1 cell noCPT,RORg inh,VP16 counter
COc1ccc(S(=O)(=O)N2CCC(C(=O)N[C@@H](C)C(=O)NCc3cccnc3)CC2)cc1,.,-,-,-,.,.
CCN1CCN(C(c2cccs2)C(C)NC(=S)Nc2cc(C)ccc2C)CC1 (centres undefined),-,-,?,-,?,-
COc1ccc(OC)c(N(CC(=O)NC2CCCC2)S(=O)(=O)c2ccc(OC)c(OC)c2)c1,?,-,15µM,15µM,-,-
CC(=O)Nc1nonc1-c1nc2ccccc2n1N(C(C)=O)C(C)=O,-,-,-,-,-,-
Cc1ccc(S(=O)(=O)N2CCN(C(=O)c3ccc4ccccc4n3)CC2)c(C)c1,?,-,-,?,.,.
Cc1ccc(S(=O)(=O)CCc2nnc(NC(=O)c3ccccn3)s2)cc1,-,-,?,21µM,?,7.1µM
CC(C)[C@H](CO)Nc1nc(Nc2ccc(C(=O)O)c(Cl)c2)c2ncn(C(C)C)c2n1,.,.,-,-,-,-
CCOc1ccc(NC(=O)c2ccc3c(c2)CCN3S(=O)(=O)c2ccc(Cl)cc2)cc1,.,.,-,?,.,.
Cc1ccc(S(=O)(=O)c2cnc(SCC(=O)Nc3cc(C)cc(C)c3)nc2N)cc1,.,.,?,16µM,.,.
COc1ccc(S(=O)(=O)Oc2ccc3c(c2)O/C(=C\c2cccnc2)C3=O)cc1,?,-,?,15µM,-,-
COCc1nnc(NC(=O)CCS(=O)(=O)c2ccccc2)s1,-,-97,10µM,16µM,-,-
COc1ccc(-n2ncc3c(N4CCN(c5cc(C)ccc5C)CC4)ncnc32)cc1,-,-,-,?,-,-
Cc1ccc(CN2C(=O)C(=O)c3cc(Br)cc(C)c32)cc1,.,.,2.31µM,1.46µM,.,.
COc1ncc2nc(C)c(=O)n(C[C@H]3CCCO3)c2n1,.,.,-,-,-,-
CCOc1ccc2nc(N(CCCN(C)C)C(=O)c3ccc(S(=O)(=O)N4CCc5ccccc5C4)cc3)sc2c1,-,-,?,?,10µM,?
COc1ccc2c(C)c(CCC(=O)NCc3ccccc3Cl)c(=O)oc2c1C,.,.,-,?,.,.
Cn1cc(C(=O)[C@@H]2CCc3nc[nH]c3C2)c2ccccc21,.,.,-,-,.,.
CC(C)Oc1ccc(CN2CCC(n3nccc3NC(=O)CCc3ccccc3)CC2)cc1,?,-,?,?,-,-
Cc1cccc(Cn2c(SCC(=O)Nc3ccccc3)nc3c2c(=O)[nH]c(=O)n3C)c1,?,?,?,20.6µM,-,-
COc1cccc(NC(=S)NC2CC3CCCC(C2)N3C2CCCC2)c1 (centres undefined),-,-,?,?,-,-
CCc1nnc(N/N=C/c2cccs2)n1N,-,-,25.9µM,?,?,12.6µM
Cc1ccc(C)c(Nc2nn3c(=O)c4cc5c(cc4nc3s2)OCO5)c1,.,.,16µM,18µM,.,.
Cc1ccc(NC(=O)c2cncc(Br)c2)c([N+](=O)[O-])c1,-,-,-,-,-,?
C=CCC[C@H](Cc1ccc(F)cc1)C(=O)OC[C@H](Cc1c[nH]c2ccccc12)NC(=O)[C@H](CC=C)CC(=O)N[C@H](CO)Cc1ccccc1,-,-,?,?,.,.
CC1(Oc2cccc(F)c2)CCN(Cc2ccc(-c3ccccn3)cc2)C1 (centres undefined),.,-,?,18µM,.,.
SMILES,ELG1 DNA repair,IL1B secr inh,TDP1 cell CPT,TDP1 cell noCPT,RORg inh,VP16 counter
CCCCCCCCCCCCCCCC[n+]1ccc(/C=C/c2c[nH]c3ccccc23)c2ccccc21,.,.,5µM,14µM,.,.
CC(C)Cn1c(-c2ccccc2Cl)nc2ccccc21,.,.,?,16µM,.,.
CCOc1cc(C#N)c(NC(=O)c2cccc(S(=O)(=O)N3CCOCC3)c2)cc1OCC,.,.,-,?,.,.
CC(Sc1nc(-c2ccc(F)cc2)cs1)C(=O)N1c2ccccc2CC1C (centres undefined),26µM,-,?,?,?,-
COc1ccc(CNC(=O)C2CCN(S(=O)(=O)c3ccc4c(c3)CC(C)N4C(C)=O)CC2)cc1 (centres undefined),?,-76,-,-,-,-
CCC1(c2ccccc2)CN(C)C1=O (centres undefined),.,-,-,-,.,.
O=C(CCCn1c(=O)c2sccc2n(Cc2ccc(F)cc2)c1=O)NCc1ccco1,21µM,-,26µM,21µM,-,-
CN(C(=O)COC(=O)Cn1cnc2ccccc21)C1CCCCC1,-,-,-,-,.,.
CC(=O)NCCNC(=O)C1(C)Cc2c(-c3ccc(C(N)=O)cc3)ccnc2O1 (centres undefined),.,-,-,-,.,.
Cc1cc(C(=O)N/N=C/c2ccc(C)o2)c2ccccc2n1,-,-,1.5µM,1.3µM,?,?
O=C(CCN1CCN(C/C=C/c2ccccc2)CC1)Nc1ccccc1,-,-,-,?,-,-
COC(=O)C=C1CCC2C3CC(F)C4(O)CC(=O)CCC4(C)C3C(=O)CC12C (centres undefined),.,-,-,?,.,.
COc1cccc(CNc2nc3cc(-c4cccc(C(F)(F)F)c4)sc3c(=O)n2C)c1OC,.,-,?,?,.,.
Cc1ccccc1Nc1scc(-c2ccc(Cl)cc2)[n+]1-c1ccccc1C,?,-,18µM,23µM,-,-
COc1ccc([C@H]2C[C@H](n3cc(COC(=O)c4ccccc4)nn3)[C@@H](O)CN2Cc2cccs2)cc1,.,-,?,18µM,.,.
CCN(CC)c1ccc(/C=N/NC(=O)c2c[nH]c3ccccc23)cc1,-,-,?,23µM,-,-
CCCCOCCCNC(=O)C[C@@H]1C[C@@]2(C(=O)OC)CCCCC=C2N(Cc2ccc3c(c2)OCO3)C1=O,.,-,?,?,.,.
Cc1ccccc1OCc1nnc(SCCN2CCCC2)n1-c1ccccc1,-,-,23µM,21µM,11µM,?
Cc1c(C#N)c(N=CN(C)C)c(C(=O)c2ccccc2)n1-c1ccccc1,-,-,?,-,-,-
O=C(Nc1ccc(F)cc1F)c1cc2nc(-c3ccco3)cc(C(F)(F)Cl)n2n1,.,.,-,-,.,.
Cc1ccc(NC(=O)NCc2ccc3c(c2)OCO3)cc1C,?,-63,-,-,-,-
O=C(N/N=C/c1c[nH]c2ccccc12)c1cc(-c2cccc3ccccc23)n[nH]1,-,-52.1,?,?,-,?
COc1ccc2c(c1)c1c(c(=O)n(-c3ccc(F)c(Cl)c3)c(=O)n1CC(=O)N1CCCC1)n2C,.,.,-,-,.,.
CCOC(=O)C1CCN(C(=O)C2CCN(C3=NS(=O)(=O)C(c4ccc(C)c(C)c4)=C3C)CC2)CC1,.,.,16.4µM,?,.,.
O=C(Nc1ccc(C(=O)N2CCCCC2)cc1)c1ccc(Br)cc1,-,-,-,?,?,-
COc1cc(CNc2ncc(-c3ccc(Br)cc3)n2C)cc(OC)c1OC,-,-,10µM,?,-,-
